The text below walks through data of ChEMBL document CHEMBL3988442, “University of Dundee, Small-Polar-MMV Screening Library” (2021).

Molecules are shown by their SMILES. For some of these results: Measured potencies and affinities stand elsewhere.

Holding throughout (set-up): scale not given: direction of the effect not stated beside the values
The target in experiment [1] is Protein translocase subunit SecA (Escherichia coli (strain K12)) (UniProt P10408). Nature of the experiment: Assay to Identify E. coli SecA ATPase Inhibitors. The class given is functional. The note with it: 30 µM.
Sequence of Protein translocase subunit SecA (Escherichia coli (strain K12)) (P10408 whole entry): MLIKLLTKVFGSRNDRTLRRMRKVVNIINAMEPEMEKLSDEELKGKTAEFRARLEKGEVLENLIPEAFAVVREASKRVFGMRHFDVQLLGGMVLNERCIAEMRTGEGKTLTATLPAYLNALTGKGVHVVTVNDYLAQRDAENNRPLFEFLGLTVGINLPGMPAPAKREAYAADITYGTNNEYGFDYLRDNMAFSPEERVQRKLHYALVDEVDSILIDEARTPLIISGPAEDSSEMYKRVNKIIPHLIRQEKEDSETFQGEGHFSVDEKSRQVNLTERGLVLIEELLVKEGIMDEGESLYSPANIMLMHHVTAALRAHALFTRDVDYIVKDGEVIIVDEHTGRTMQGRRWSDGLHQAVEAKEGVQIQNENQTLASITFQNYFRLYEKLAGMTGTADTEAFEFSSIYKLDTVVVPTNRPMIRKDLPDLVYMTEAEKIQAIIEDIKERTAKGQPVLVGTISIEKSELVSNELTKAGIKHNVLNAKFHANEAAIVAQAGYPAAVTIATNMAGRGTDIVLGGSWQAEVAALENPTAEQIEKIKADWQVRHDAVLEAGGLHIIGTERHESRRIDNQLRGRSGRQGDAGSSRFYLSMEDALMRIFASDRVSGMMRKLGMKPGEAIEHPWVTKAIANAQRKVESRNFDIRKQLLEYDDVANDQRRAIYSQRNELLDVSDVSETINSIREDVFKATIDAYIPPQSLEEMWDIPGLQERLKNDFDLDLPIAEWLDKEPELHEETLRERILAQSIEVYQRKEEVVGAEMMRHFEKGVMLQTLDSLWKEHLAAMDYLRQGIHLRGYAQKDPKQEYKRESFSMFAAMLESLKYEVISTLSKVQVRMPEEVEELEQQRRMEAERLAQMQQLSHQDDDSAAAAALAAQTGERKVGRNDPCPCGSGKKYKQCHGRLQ
The target of experiment [2] is T1, Ubiquitin-activating enzyme e1, putative (Leishmania donovani (strain BPK282A1)) (UniProt E9BSI1).
T1 sequence (whole entry): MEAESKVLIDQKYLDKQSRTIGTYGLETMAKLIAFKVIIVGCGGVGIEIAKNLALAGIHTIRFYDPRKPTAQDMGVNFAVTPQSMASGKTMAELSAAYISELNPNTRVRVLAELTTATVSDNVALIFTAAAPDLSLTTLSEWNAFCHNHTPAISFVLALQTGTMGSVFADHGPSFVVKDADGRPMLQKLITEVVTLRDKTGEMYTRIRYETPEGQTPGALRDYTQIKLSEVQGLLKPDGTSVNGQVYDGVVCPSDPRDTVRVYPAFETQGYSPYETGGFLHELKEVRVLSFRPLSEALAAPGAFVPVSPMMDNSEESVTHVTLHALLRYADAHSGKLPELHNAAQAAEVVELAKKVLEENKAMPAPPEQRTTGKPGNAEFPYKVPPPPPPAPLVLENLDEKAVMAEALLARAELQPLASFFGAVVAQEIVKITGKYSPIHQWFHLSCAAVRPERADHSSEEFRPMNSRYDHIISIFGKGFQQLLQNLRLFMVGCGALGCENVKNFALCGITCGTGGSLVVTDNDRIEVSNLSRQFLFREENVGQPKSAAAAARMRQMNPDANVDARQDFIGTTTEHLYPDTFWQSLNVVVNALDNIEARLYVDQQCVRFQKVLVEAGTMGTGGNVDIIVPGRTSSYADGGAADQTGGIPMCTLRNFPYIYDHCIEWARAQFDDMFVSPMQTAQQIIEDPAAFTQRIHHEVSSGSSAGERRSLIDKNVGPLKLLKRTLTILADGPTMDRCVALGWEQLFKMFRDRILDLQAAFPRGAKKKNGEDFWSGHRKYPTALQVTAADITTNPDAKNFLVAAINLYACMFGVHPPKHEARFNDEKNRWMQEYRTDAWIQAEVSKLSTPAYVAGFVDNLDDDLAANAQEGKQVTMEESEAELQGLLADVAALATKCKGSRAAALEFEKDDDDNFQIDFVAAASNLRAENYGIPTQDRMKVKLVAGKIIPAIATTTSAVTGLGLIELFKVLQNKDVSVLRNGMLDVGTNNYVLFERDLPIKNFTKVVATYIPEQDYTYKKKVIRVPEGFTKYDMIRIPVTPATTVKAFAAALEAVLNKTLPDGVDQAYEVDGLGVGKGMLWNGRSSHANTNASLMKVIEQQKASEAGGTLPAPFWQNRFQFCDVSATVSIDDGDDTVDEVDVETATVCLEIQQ
The experiment in a line: Leishmania donovani Ubiquitin Activating Enzyme (LdE1). Type of experiment: functional. The note with it: 30 µM.

Experiment [3] concerns the target AMP-activated protein kinase, AMPK (Homo sapiens) (UniProt P54646+O43741+P54619+Q9UGJ0+Q9Y478+Q13131+Q9UGI9). The experiment in a line: AMP-dependent Kinase enzyme assay. An in vitro enzyme assay that detects ADP turnover that is directly proportional to AMPK activity. This uses naive AMPK that is activated during the assay with MK-8722. The settings on record: 30 µM. Type of experiment: functional.

Experiment [4] addresses Sialic acid-binding Ig-like lectin 9 (Homo sapiens) (UniProt Q9Y336). The experiment in a line: Hs-Siglec9 ALPHAscreen SOP 20170721. The note with it: 10 µM.
For another experiment, the system named is Trypanosoma cruzi. The experiment in a line: Trypanosoma cruzi phosphomannomutase and mannose-1-phosphate guanylyltransferase assay. The note with it: 10 µM. Type of experiment: functional.
The target in experiment [5] is T2, Arginase-2, mitochondrial (Homo sapiens) (UniProt P78540).
T2 sequence (whole entry): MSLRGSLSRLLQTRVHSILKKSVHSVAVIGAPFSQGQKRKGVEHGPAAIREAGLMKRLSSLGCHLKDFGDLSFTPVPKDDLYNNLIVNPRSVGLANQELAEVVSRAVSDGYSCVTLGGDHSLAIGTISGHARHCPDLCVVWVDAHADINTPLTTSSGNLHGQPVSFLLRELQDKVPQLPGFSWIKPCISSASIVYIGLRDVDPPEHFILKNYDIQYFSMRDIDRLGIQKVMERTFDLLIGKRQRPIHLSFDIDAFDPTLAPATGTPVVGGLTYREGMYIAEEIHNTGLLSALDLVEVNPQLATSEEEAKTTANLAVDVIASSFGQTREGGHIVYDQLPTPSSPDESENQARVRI
The experiment in a line: in vitro enzyme assay to detect the production of urea directly proportional to the activity of Arginase II. Further: in the data most compounds retested in dose-response had high values. Type of experiment: functional. The note with it: 33.3 µM.

For experiment [6], the target named is T3, Proteasome subunit beta (Trypanosoma cruzi) (UniProt O96673).
T3 sequence (whole entry): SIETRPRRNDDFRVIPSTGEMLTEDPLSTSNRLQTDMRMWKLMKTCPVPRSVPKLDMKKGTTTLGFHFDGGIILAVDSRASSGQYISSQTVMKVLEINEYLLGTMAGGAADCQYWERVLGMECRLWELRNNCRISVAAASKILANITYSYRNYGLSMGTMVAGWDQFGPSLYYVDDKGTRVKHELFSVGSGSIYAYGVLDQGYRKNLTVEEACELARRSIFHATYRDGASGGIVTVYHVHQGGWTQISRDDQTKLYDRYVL
Nature of the experiment: Trypanosoma cruzi proteasome chymotrypsin-like activity (TcProtChymo) assay. Further: in the data most compounds retested in dose-response had high values. Type of experiment: functional. The note with it: 9.37 µM.

Another experiment is filed under the species Homo sapiens. The experiment in a line: To identify inhibition of the IFN signalling (Jak-Stat) pathway via expression of an eGFP reporter gene under the control of an IFN-stimulated response element (ISRE) containing MxA promoter. The class given is functional. The note with it: 30 µM.
Experiment [7] addresses T4, Tyrosyl-tRNA synthetase, putative (Trypanosoma cruzi (strain CL Brener)) (UniProt Q4DSP6).
T4 sequence (whole entry): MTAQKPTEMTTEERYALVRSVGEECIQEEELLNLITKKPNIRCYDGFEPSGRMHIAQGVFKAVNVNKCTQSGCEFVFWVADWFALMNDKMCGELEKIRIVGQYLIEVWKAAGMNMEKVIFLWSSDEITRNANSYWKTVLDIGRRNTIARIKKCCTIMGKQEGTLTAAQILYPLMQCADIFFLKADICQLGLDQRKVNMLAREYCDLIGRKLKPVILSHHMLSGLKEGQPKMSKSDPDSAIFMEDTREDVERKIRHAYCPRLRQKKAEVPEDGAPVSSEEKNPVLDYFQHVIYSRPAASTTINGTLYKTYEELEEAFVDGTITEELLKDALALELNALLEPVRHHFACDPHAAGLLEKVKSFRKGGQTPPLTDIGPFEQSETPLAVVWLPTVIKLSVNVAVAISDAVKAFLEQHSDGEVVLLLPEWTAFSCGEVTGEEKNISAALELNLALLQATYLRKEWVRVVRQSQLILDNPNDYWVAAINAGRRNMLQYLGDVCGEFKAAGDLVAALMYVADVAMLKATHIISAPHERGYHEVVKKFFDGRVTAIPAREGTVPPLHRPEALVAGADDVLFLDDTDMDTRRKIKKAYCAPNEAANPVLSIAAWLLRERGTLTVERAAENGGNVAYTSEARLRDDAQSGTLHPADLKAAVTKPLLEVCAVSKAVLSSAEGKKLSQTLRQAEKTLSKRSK
Nature of the experiment: Trypanosoma cruzi tyrosyl tRNA synthetase (TcYRS) _High Tyrosine SOP. Further: in the data most compounds retested in dose-response had high values. Type of experiment: functional. The note with it: 30 µM.

The target of experiment [8] is T4, Tyrosyl-tRNA synthetase, putative (Trypanosoma cruzi (strain CL Brener)). Nature of the experiment: Trypanosoma cruzi tyrosyl tRNA synthetase (TcYRS) SOP. Type of experiment: functional. The note with it: 30 µM.
The target of experiment [9] is Chromo domain-containing protein 1 (Saccharomyces cerevisiae (strain ATCC 204508 / S288c) (Baker's yeast)) (UniProt P32657). The experiment in a line: ScCHD-1 Enzyme Inhibition Assay. Further: in the data most compounds retested in dose-response had high values. The class given is functional. The note with it: 30 µM.
Sequence of Chromo domain-containing protein 1 (Saccharomyces cerevisiae (strain ATCC 204508 / S288c) (Baker's yeast)) (P32657 whole entry, the tested form may be a part): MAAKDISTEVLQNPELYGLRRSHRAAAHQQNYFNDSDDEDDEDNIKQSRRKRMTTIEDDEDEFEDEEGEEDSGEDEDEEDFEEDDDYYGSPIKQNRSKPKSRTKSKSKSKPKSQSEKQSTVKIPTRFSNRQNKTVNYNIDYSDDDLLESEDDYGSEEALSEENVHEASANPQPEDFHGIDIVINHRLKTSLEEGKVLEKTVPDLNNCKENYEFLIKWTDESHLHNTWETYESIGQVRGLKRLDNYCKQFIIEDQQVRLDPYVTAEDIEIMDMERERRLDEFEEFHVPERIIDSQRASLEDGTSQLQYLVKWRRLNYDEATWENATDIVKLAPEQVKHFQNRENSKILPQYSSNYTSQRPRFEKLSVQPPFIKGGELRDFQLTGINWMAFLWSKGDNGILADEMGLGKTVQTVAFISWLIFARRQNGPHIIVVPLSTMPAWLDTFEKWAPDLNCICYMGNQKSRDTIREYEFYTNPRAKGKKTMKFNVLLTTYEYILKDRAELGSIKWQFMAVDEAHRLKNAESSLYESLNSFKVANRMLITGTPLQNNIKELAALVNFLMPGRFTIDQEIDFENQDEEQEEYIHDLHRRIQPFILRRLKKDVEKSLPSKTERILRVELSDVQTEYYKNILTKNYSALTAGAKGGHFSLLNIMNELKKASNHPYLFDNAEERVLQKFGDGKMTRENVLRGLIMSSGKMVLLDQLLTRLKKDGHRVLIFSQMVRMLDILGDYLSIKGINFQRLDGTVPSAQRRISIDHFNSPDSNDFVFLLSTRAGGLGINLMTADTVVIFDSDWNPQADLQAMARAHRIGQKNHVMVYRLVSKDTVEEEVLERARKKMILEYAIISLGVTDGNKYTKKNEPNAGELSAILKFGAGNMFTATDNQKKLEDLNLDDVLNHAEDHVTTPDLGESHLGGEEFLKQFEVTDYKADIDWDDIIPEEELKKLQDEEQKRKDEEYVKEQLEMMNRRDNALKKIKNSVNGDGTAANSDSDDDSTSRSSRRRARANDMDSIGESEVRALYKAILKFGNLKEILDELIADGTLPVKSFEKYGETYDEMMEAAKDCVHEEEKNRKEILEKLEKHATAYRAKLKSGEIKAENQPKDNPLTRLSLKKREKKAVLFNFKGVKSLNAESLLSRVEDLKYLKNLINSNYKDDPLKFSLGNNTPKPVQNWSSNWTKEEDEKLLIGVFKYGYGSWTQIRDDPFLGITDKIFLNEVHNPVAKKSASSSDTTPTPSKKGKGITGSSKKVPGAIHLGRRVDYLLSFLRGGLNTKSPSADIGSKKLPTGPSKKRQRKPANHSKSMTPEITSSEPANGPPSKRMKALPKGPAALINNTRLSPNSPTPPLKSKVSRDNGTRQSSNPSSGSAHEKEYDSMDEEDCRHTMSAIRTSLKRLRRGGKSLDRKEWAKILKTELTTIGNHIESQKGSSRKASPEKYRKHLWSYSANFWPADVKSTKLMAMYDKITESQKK

Sequence of Sialic acid-binding Ig-like lectin 9 (Homo sapiens) (Q9Y336 whole entry): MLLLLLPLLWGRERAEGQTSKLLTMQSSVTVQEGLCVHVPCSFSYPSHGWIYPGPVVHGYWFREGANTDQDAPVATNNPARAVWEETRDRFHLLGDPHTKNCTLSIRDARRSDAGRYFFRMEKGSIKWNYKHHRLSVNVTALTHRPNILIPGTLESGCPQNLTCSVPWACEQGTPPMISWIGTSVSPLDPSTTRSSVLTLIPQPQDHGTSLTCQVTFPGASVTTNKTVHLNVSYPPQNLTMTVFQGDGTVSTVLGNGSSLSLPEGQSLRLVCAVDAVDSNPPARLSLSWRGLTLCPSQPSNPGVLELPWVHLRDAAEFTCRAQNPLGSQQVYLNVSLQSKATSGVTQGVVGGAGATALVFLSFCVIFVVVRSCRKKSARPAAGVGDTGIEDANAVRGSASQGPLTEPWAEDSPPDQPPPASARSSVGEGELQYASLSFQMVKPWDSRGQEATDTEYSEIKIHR

For `Cc1cc(C)n(CC2CCCCN2CC(=O)Nc2nncs2)n1` (stereo not drawn), the Percent Effect was -3.75% in experiment [1]; 8% in experiment [2]; -5.11% in experiment [3]; 15% in [4]; 7.69% with Trypanosoma cruzi; 14.6% in [5]. In addition, the Percent Effect in [6] is 0.349%; in the experiment filed under Homo sapiens it was 13.2%; in experiment [7], 6.01%; in experiment [8], 16.1%; in [9] it was -8.51%.

With `Cc1cnn(C2CCCN(C(=O)c3ccc(N(C)C)nn3)C2)c1` (stereo not drawn), the Percent Effect in [1] was -3.44%; in [2], 15.6%; in experiment [3], 1.44%; in experiment [4] it was -3.44%; in the experiment on Trypanosoma cruzi it was -5.62%; in experiment [5] it was -2.85%. In addition, the Percent Effect is -1.01% in [6]; 33.7% in the experiment listed under Homo sapiens; 4.85% in experiment [7]; 12.2% in [8]; -8.48% in experiment [9].

Turning to `O=C(NCCN1CCNCC1)c1c(O)c2ccccc2[nH]c1=O`, the Percent Effect was 1.56% in [1]; 12% in experiment [2]; 11% in [3]; -7.32% in [4]; -9.23% in the experiment on Trypanosoma cruzi; -14.3% in [5]. In addition, the Percent Effect in experiment [6] is 20.1%; in the experiment listed under Homo sapiens, 26.5%; in experiment [7], 0%; in experiment [8], 5.13%; in experiment [9] it was -9.61%.

As for `Cc1cccc(C)c1OCCNC(=O)NC(C)c1nncn1C` (stereo not drawn), the Percent Effect in experiment [1] is -5.7%; in experiment [2], 15.6%; in experiment [3] it was -1.02%; in experiment [4] it was -14.1%; in the experiment with Trypanosoma cruzi it was 5%; in [5], -2.32%. Further, the Percent Effect in [6] is 25.8%; in the experiment listed under Homo sapiens it was 18.1%; in [7] it was 8.57%; in experiment [8], 23.5%; in [9], -21.4%.

As to `COCCN1CCC(N(Cc2noc(C3CC3)n2)C(C)=O)C1` (stereo not drawn), the Percent Effect was -2.54% in experiment [1]; 13.5% in experiment [2]; -5% in experiment [3]; -6.65% in experiment [4]; -5.11% in the experiment on Trypanosoma cruzi; -0.924% in experiment [5]. For the same molecule, the Percent Effect was 18.3% in experiment [6]; 20.9% in the experiment listed under Homo sapiens; 0.99% in experiment [7]; 11% in [8]; -8.27% in experiment [9].

Take `CN(C)S(=O)(=O)N1CCN(c2nccc(C(F)(F)F)n2)CC1`: the Percent Effect in experiment [1] was -2.09%; in experiment [2], 5.48%; in [3], 8.09%; in [4] it was 4.91%; in the experiment with Trypanosoma cruzi it was 7.64%; in [5] it was 0.909%. In addition, the Percent Effect in [6] is 10.5%; in the experiment listed under Homo sapiens, 9.93%; in experiment [7], 5.38%; in experiment [8], 12.5%; in [9] it was -3.75%.

As for `CC(Cn1ccnc1)NC(=O)C1(c2ccc(F)cc2)CC1` (stereo not drawn), the Percent Effect in experiment [1] is -2.91%; in [2], 17.7%; in experiment [3], -3.38%; in experiment [4], -4.39%; with Trypanosoma cruzi, 2.93%; in experiment [5], -3.42%. Moreover, the Percent Effect was 4.83% in experiment [6]; -2.07% in the experiment listed under Homo sapiens; 1.48% in experiment [7]; 16.5% in [8]; -3.1% in [9].

On to `CC1CN(C(=O)CN(Cc2ccccc2Br)C2CC2)CCO1` (stereo not drawn), for which the Percent Effect in experiment [1] was -1.13%; in experiment [2], 0%; in experiment [3], 4.5%; in [4], 0.479%; with Trypanosoma cruzi, 3.82%; in experiment [5], -3.16%. Also, the Percent Effect in experiment [6] was -4.77%; in the experiment filed under Homo sapiens, 13.8%; in experiment [7] it was 3.81%; in experiment [8] it was 7.06%; in [9] it was -7.55%.
